Measurements taken from PMC11006913.
Positions count from the first letter of the chain named.

What was measured:
Test in all cases: PBM; 200 nM protein, PBS
Details in all cases: dsDNA, one strand shown
HESX1 [1] = target: HESX1 (Homo sapiens, UniProt Q9UBX0 95-180, R165K)
HESX1 [2] = target: HESX1 (Homo sapiens, UniProt Q9UBX0 95-180)
HESX1 [3] = target: HESX1 (Homo sapiens, UniProt Q9UBX0 95-180, R109Q)
HESX1 [4] = target: HESX1 (Homo sapiens, UniProt Q9UBX0 95-180, P111T)
HESX1 [5] = target: HESX1 (Homo sapiens, UniProt Q9UBX0 95-180, F115L)
HESX1 (Homo sapiens, UniProt Q9UBX0 95-180, F115L), sequence (Q9UBX0 95-180 F115L): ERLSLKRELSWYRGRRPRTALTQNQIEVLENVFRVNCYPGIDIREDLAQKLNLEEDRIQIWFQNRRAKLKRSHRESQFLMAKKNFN

PRRX1 = PRRX1 (Homo sapiens, UniProt P54821 80-166)
PRRX1, sequence (P54821 80-166): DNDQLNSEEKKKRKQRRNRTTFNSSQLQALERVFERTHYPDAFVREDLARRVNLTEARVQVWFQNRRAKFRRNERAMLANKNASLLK

HOXB4 [6] = target: HOXB4 (Homo sapiens, UniProt P17483 148-234)
HOXB4 (Homo sapiens, UniProt P17483 148-234), sequence (P17483 148-234): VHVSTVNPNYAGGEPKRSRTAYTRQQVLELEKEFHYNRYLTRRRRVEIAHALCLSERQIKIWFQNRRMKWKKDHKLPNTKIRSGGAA

CRX [7] = target: CRX (Homo sapiens, UniProt O43186 26-111)
CRX (Homo sapiens, UniProt O43186 26-111), sequence (O43186 26-111): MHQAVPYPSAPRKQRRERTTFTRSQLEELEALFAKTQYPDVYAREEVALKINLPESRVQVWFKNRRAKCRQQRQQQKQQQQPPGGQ

PAX4 [8] = target: T1, PAX4 (Homo sapiens, UniProt O43316 9-242, R200K)
T1 sequence: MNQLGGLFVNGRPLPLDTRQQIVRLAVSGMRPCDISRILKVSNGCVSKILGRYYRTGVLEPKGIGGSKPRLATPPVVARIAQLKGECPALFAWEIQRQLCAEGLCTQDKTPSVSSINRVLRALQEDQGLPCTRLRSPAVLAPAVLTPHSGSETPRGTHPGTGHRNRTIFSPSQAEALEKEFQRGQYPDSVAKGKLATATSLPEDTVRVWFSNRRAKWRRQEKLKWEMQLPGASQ

PAX4 [9] = target: T2, PAX4 (Homo sapiens, UniProt O43316 9-242)
T2 sequence: T1 sequence with K192R

HOXB4 [10] = target: HOXB4 (Homo sapiens, UniProt P17483 148-234, V174I)
HOXB4 (Homo sapiens, UniProt P17483 148-234, V174I), sequence (P17483 148-234 V174I): as the sequence (P17483 148-234) above, with V27I counted along it

NKX2-6 = target: T3, NKX2-6 (Homo sapiens, UniProt A6NCS4 118-204, R150C)
T3 sequence: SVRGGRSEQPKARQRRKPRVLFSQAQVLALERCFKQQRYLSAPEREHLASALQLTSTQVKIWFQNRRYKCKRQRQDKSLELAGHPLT

CRX [11] = target: CRX (Homo sapiens, UniProt O43186 26-111, E42D)
CRX (Homo sapiens, UniProt O43186 26-111, E42D), sequence (O43186 26-111 E42D): as the sequence (O43186 26-111) above, with E17D counted along it

PAX4 [12] = target: T4, PAX4 (Homo sapiens, UniProt O43316 9-242, R200Q)
T4 sequence: T1 sequence with K192Q

PAX4 [13] = target: T5, PAX4 (Homo sapiens, UniProt O43316 9-242, F177V)
T5 sequence: T1 sequence with F169V, K192R

PAX4 [14] = target: T6, PAX4 (Homo sapiens, UniProt O43316 9-242, F177Y)
T6 sequence: T1 sequence with F169Y, K192R

PAX4 [15] = target: T7, PAX4 (Homo sapiens, UniProt O43316 9-242, R227W)
T7 sequence: T1 sequence with K192R, R219W

CRX [16] = target: CRX (Homo sapiens, UniProt O43186 26-111, R41L)
CRX (Homo sapiens, UniProt O43186 26-111, R41L), sequence (O43186 26-111 R41L): as the sequence (O43186 26-111) above, with R16L counted along it

HESX1 (Homo sapiens, UniProt Q9UBX0 95-180, R165K), sequence (Q9UBX0 95-180 R165K): as the sequence (Q9UBX0 95-180 F115L) above, with L21F, R71K counted along it
HESX1 (Homo sapiens, UniProt Q9UBX0 95-180, R109Q), sequence (Q9UBX0 95-180 R109Q): as the sequence (Q9UBX0 95-180 F115L) above, with R15Q, L21F counted along it
HESX1 (Homo sapiens, UniProt Q9UBX0 95-180), sequence (Q9UBX0 95-180): as the sequence (Q9UBX0 95-180 F115L) above, with L21F counted along it
HESX1 (Homo sapiens, UniProt Q9UBX0 95-180, P111T), sequence (Q9UBX0 95-180 P111T): as the sequence (Q9UBX0 95-180 F115L) above, with P17T, L21F counted along it

With CGTGCCAC the binding signal (HESX1 [1]) was 6.27 upbm affinity estimate (log intensity, higher = more binding, comparable within an allelic series), the binding signal (HESX1 [2]) was 6.24 upbm affinity estimate (log intensity, higher = more binding, comparable within an allelic series) and the binding signal (HESX1 [3]) was 6.45 upbm affinity estimate (log intensity, higher = more binding, comparable within an allelic series). The binding signal (HESX1 [4]) was 6.56 upbm affinity estimate (log intensity, higher = more binding, comparable within an allelic series) and the binding signal (HESX1 [5]) was 6.43 upbm affinity estimate (log intensity, higher = more binding, comparable within an allelic series).

CAGAACGC was tested, and the binding signal (HESX1 [1]) was 6.46 upbm affinity estimate (log intensity, higher = more binding, comparable within an allelic series), the binding signal (HESX1 [2]) was 6.44 upbm affinity estimate (log intensity, higher = more binding, comparable within an allelic series) and the binding signal (HESX1 [3]) was 6.49 upbm affinity estimate (log intensity, higher = more binding, comparable within an allelic series). The binding signal (HESX1 [4]) was 6.34 upbm affinity estimate (log intensity, higher = more binding, comparable within an allelic series) and the binding signal (HESX1 [5]) was 6.48 upbm affinity estimate (log intensity, higher = more binding, comparable within an allelic series).

For CAGAGTCA, the binding signal (HESX1 [1]) was 6.47 upbm affinity estimate (log intensity, higher = more binding, comparable within an allelic series), the binding signal (HESX1 [2]) was 6.43 upbm affinity estimate (log intensity, higher = more binding, comparable within an allelic series) and the binding signal (HESX1 [3]) was 6.67 upbm affinity estimate (log intensity, higher = more binding, comparable within an allelic series). For the same sequence, the binding signal (HESX1 [4]) was 6.59 upbm affinity estimate (log intensity, higher = more binding, comparable within an allelic series) and the binding signal (HESX1 [5]) was 6.54 upbm affinity estimate (log intensity, higher = more binding, comparable within an allelic series).

For AGCGTTCG, the binding signal (HESX1 [1]) was 6.54 upbm affinity estimate (log intensity, higher = more binding, comparable within an allelic series), the binding signal (HESX1 [2]) was 6.5 upbm affinity estimate (log intensity, higher = more binding, comparable within an allelic series) and the binding signal (HESX1 [3]) was 6.53 upbm affinity estimate (log intensity, higher = more binding, comparable within an allelic series). The binding signal (HESX1 [4]) was 6.53 upbm affinity estimate (log intensity, higher = more binding, comparable within an allelic series) and the binding signal (HESX1 [5]) was 6.63 upbm affinity estimate (log intensity, higher = more binding, comparable within an allelic series).

CACGGCTC was tested, and the binding signal (HESX1 [1]) was 6.57 upbm affinity estimate (log intensity, higher = more binding, comparable within an allelic series), the binding signal (HESX1 [2]) was 6.56 upbm affinity estimate (log intensity, higher = more binding, comparable within an allelic series) and the binding signal (HESX1 [3]) was 6.55 upbm affinity estimate (log intensity, higher = more binding, comparable within an allelic series). For the same sequence, the binding signal (HESX1 [4]) was 6.58 upbm affinity estimate (log intensity, higher = more binding, comparable within an allelic series) and the binding signal (HESX1 [5]) was 6.53 upbm affinity estimate (log intensity, higher = more binding, comparable within an allelic series).

In the case of AGTGTCGG, the binding signal (HESX1 [1]) is reported as 6.51 upbm affinity estimate (log intensity, higher = more binding, comparable within an allelic series), the binding signal (HESX1 [2]) is reported as 6.53 upbm affinity estimate (log intensity, higher = more binding, comparable within an allelic series) and the binding signal (HESX1 [3]) is reported as 6.58 upbm affinity estimate (log intensity, higher = more binding, comparable within an allelic series). For the same sequence, the binding signal (HESX1 [4]) was 6.56 upbm affinity estimate (log intensity, higher = more binding, comparable within an allelic series) and the binding signal (HESX1 [5]) was 6.55 upbm affinity estimate (log intensity, higher = more binding, comparable within an allelic series).

In the case of AAGGAGGC, the binding signal (HESX1 [1]) is reported as 6.49 upbm affinity estimate (log intensity, higher = more binding, comparable within an allelic series), the binding signal (HESX1 [2]) is reported as 6.42 upbm affinity estimate (log intensity, higher = more binding, comparable within an allelic series) and the binding signal (HESX1 [3]) is reported as 6.53 upbm affinity estimate (log intensity, higher = more binding, comparable within an allelic series). The binding signal (HESX1 [4]) was 6.52 upbm affinity estimate (log intensity, higher = more binding, comparable within an allelic series) and the binding signal (HESX1 [5]) was 6.51 upbm affinity estimate (log intensity, higher = more binding, comparable within an allelic series).

For GAAGTCGC, the binding signal (HESX1 [1]) was 6.48 upbm affinity estimate (log intensity, higher = more binding, comparable within an allelic series), the binding signal (HESX1 [2]) was 6.36 upbm affinity estimate (log intensity, higher = more binding, comparable within an allelic series) and the binding signal (HESX1 [3]) was 6.51 upbm affinity estimate (log intensity, higher = more binding, comparable within an allelic series). For the same sequence, the binding signal (HESX1 [4]) was 6.43 upbm affinity estimate (log intensity, higher = more binding, comparable within an allelic series) and the binding signal (HESX1 [5]) was 6.56 upbm affinity estimate (log intensity, higher = more binding, comparable within an allelic series).

For AACAATAC, the binding signal (HESX1 [1]) was 7.27 upbm affinity estimate (log intensity, higher = more binding, comparable within an allelic series), the binding signal (HESX1 [2]) was 7.3 upbm affinity estimate (log intensity, higher = more binding, comparable within an allelic series) and the binding signal (HESX1 [4]) was 7.19 upbm affinity estimate (log intensity, higher = more binding, comparable within an allelic series). For the same sequence, the binding signal (PRRX1) was 10.9 upbm affinity estimate (log intensity, higher = more binding, comparable within an allelic series).

In the case of TAACGATA, the binding signal (HESX1 [1]) is reported as 7.67 upbm affinity estimate (log intensity, higher = more binding, comparable within an allelic series), the binding signal (HESX1 [2]) is reported as 7.8 upbm affinity estimate (log intensity, higher = more binding, comparable within an allelic series) and the binding signal (HESX1 [4]) is reported as 7.53 upbm affinity estimate (log intensity, higher = more binding, comparable within an allelic series).

In the case of GACGCCGC, the binding signal (HOXB4 [6]) is reported as 7.74 upbm affinity estimate (log intensity, higher = more binding, comparable within an allelic series), the binding signal (CRX [7]) is reported as 8.08 upbm affinity estimate (log intensity, higher = more binding, comparable within an allelic series) and the binding signal (PAX4 [8]) is reported as 9.17 upbm affinity estimate (log intensity, higher = more binding, comparable within an allelic series). The binding signal (PAX4 [9]) was 9.29 upbm affinity estimate (log intensity, higher = more binding, comparable within an allelic series), the binding signal (HOXB4 [10]) was 7.51 upbm affinity estimate (log intensity, higher = more binding, comparable within an allelic series) and the binding signal (NKX2-6) was 9.27 upbm affinity estimate (log intensity, higher = more binding, comparable within an allelic series). For the same sequence, the binding signal (CRX [11]) was 8.14 upbm affinity estimate (log intensity, higher = more binding, comparable within an allelic series), the binding signal (PAX4 [12]) was 9.2 upbm affinity estimate (log intensity, higher = more binding, comparable within an allelic series) and the binding signal (PAX4 [13]) was 9.15 upbm affinity estimate (log intensity, higher = more binding, comparable within an allelic series). For the same sequence, the binding signal (PAX4 [14]) was 9.2 upbm affinity estimate (log intensity, higher = more binding, comparable within an allelic series), the binding signal (PAX4 [15]) was 9.18 upbm affinity estimate (log intensity, higher = more binding, comparable within an allelic series) and the binding signal (CRX [16]) was 8.18 upbm affinity estimate (log intensity, higher = more binding, comparable within an allelic series).
